Activity calls are given as the source filed them. Rule for the calls: active = hit-call score of the fitted dose curve at least 0.9, where 1 is the maximum; inactive = score below 0.9.

Assay [1] can be described thus: ATG_CRE_CIS: Attagene CIS-FACTORIAL HepG2 Assay for human cAMP Responsive Element (CRE) binding protein 3 (AID 2282926). The settings on record: HepG2 CRE cis-reporter, Attagene multiplexed mRNA; actives raise or lower the signal. The method in brief: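 Transfected HepG2 were treated for 24 hours, then RNA was extracted and reporter cDNA amplified with sequence-specific primers. Labelled fragments were separated by capillary electrophoresis, and the CRE signal was fitted bidirectionally with DMSO as baseline.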

Assay [2] deals with CCAAT/enhancer-binding protein beta (Homo sapiens) (UniProt P17676). The assay is described as follows: ATG_C_EBP_CIS: Attagene CIS-FACTORIAL HepG2 Assay for human CCAAT/Enhancer Binding Protein (C/EBP) beta (AID 2282927). The settings on record: HepG2 Attagene cis-factorial transcription factor reporter; actives raise or lower the signal. The method in brief:
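HepG2 transiently transfected with multiplexed reporter units under cis-regulatory promoters reporting endogenous C/EBPb activity. After 24 h exposure, reporter mRNA assayed by RT-PCR, fluorescent labelling, HpaI digestion and capillary electrophoresis; bidirectional fitting versus DMSO.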

Assay [3] in a line: ATG_CMV_CIS: Attagene CIS-FACTORIAL HepG2 Assay for human CMV (Internal Marker) (AID 2282928).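 Note: endpoint acts as a background internal control marker rather than a target.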 The settings on record: HepG2 CMV promoter reporter, transcription factor profiling; actives raise or lower the signal. The method in brief:
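Endogenous transcription factor activity read in HepG2 via transfected cis-promoter reporter units. After 24 h dosing, reporter mRNA measured by RT-PCR/capillary electrophoresis; gain or loss of signal fit relative to DMSO.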

Assay [4] can be described thus: ATG_DR4_LXR_CIS: Attagene CIS-FACTORIAL HepG2 Assay for human Liver X Receptor (LXR), DR4 submotif (AID 2282929). Conditions: HepG2 Attagene DR4 cis-reporter, mRNA transcription; actives raise or lower the signal. The essentials:
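After transient transfection with multiplexed cis-promoter reporter units, HepG2 cells received test chemicals for 24 h. Reporter mRNA induction, detected by fluorescence after RT-PCR and capillary electrophoresis, was scored relative to DMSO.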

Assay [5] has as its target Aryl hydrocarbon receptor (Homo sapiens) (UniProt P35869). The assay is described as follows: ATG_Ahr_CIS: Attagene CIS-FACTORIAL HepG2 Assay for human Aryl Hydrocarbon Receptor (Ahr) (AID 2282930). Conditions: HepG2 AhR cis-factorial reporter transcription; actives raise or lower the signal. The essentials: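 HepG2 cells transiently transfected with cis-element-driven multiplexed reporter units; endogenous AhR activity read as reporter mRNA 24 h after dosing, via RT-PCR, 6-FAM labelling, HpaI digestion and capillary electrophoresis. Bidirectional fit relative to DMSO.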

Assay [6] can be described thus: ATG_AP_1_CIS: Attagene CIS-FACTORIAL HepG2 Assay for human Activator Protein 1 (AP-1) (AID 2282931). The settings on record: HepG2 Attagene cis-factorial AP-1 reporter mRNA; actives raise or lower the signal. The method in brief:
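After 24 h incubation with test chemical, RNA from transfected HepG2 cells was reverse-transcribed, amplified, fluorescently labelled and digested before capillary electrophoresis. Reporters were driven by cis-regulatory promoters; activity fitted bidirectionally versus DMSO.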

Assay [7] can be described thus: ATG_AP_2_CIS: Attagene CIS-FACTORIAL HepG2 Assay for human Activator Protein 2 (AP-2) (AID 2282932). Conditions: HepG2 AP-2 cis-reporter, Attagene transcription factor profiling; actives raise or lower the signal. The essentials:
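HepG2 cells transiently transfected with cis-element reporter units and exposed for 24 h. Reporter mRNA measured by RT-PCR, FAM labelling, HpaI digestion and capillary electrophoresis. Changes in either direction fitted relative to DMSO.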

Assay [8] in a line: ATG_BRE_CIS: Attagene CIS-FACTORIAL HepG2 Assay for human Bone Morphogenetic Protein (BMP) Response Element (BRE) (AID 2282933). The settings on record: HepG2 BMP response element reporter, Attagene transcription factor profiling; actives raise or lower the signal. The essentials: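 Endogenous transcription factor activity at a BMP response element was monitored in transfected HepG2 cells 24 h after dosing. Fluorescent RT-PCR products were resolved by capillary electrophoresis, and activity was fitted in both directions versus DMSO.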

The target in assay [9] is Retinoic acid receptor alpha (Homo sapiens) (UniProt P10276). The assay is described as follows: ATG_DR5_RAR_CIS: Attagene CIS-FACTORIAL HepG2 Assay for human Retinoic Acid Receptor Alpha (RARE), DR5 submotif (AID 2282934). Conditions: HepG2 Attagene cis-factorial RARE DR5 reporter, mRNA; actives raise or lower the signal. The method in brief:
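HepG2 cells transiently transfected with multiplexed reporter units; DR5 cis-element drives reporter through endogenous transcription factors. After 24 h dosing, reporter mRNA quantified by RT-PCR, fluorescent labeling, HpaI digestion and capillary electrophoresis; bidirectional fitting versus DMSO.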

In assay [10] the target is Transcription factor E2F1 (Homo sapiens) (UniProt Q01094). The assay is described as follows: ATG_E2F_CIS: Attagene CIS-FACTORIAL HepG2 Assay for human E2F Transcription Factor 1 (AID 2282935). Conditions: HepG2 Attagene cis-reporter, E2F reporter RNA transcripts; actives raise or lower the signal. The essentials:
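Endogenous E2F1 activity read through cis-promoter reporter units transfected into HepG2. After 24 h compound treatment, reporter mRNA measured by RT-PCR, HpaI digestion and capillary electrophoresis. Bidirectional fit versus DMSO.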

The nature of assay [11]: ATG_E_Box_CIS: Attagene CIS-FACTORIAL HepG2 Assay for human Enhancer Box (E-box) (AID 2282936). Conditions: HepG2 E-box cis-reporter transcription, actives raise or lower the signal. The method in brief: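 HepG2 cells transiently transfected with multiplexed cis-element reporter units, dosed 24 h; reporter mRNA quantified by RT-PCR, 6-FAM labelling, HpaI digestion and capillary electrophoresis. E-box (USF1) signal fitted bidirectionally vs DMSO.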

The nature of assay [12]: ATG_M_61_CIS: Attagene CIS-FACTORIAL HepG2 Assay for M61 Transcription Factor (Internal Marker) (AID 2282937). Conditions: HepG2 Attagene CIS-FACTORIAL M61 internal marker reporter; actives raise or lower the signal. The method in brief: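 Using transiently transfected HepG2 liver cells, reporter transcript levels were assessed 24 h post-dosing by RT-PCR and capillary electrophoresis. Changes in either direction were fitted relative to DMSO controls.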

Assay [13] in a line: ATG_EGR_CIS: Attagene CIS-FACTORIAL HepG2 Assay for human Early Growth Response 1 (EGR1) (AID 2282938). Conditions: HepG2 Attagene CIS-FACTORIAL EGR reporter mRNA; actives raise or lower the signal. The method in brief: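 Fluorescent capillary-electrophoresis signal of reporter cDNA fragments serves as read-out. HepG2 cells bear transiently transfected cis-promoter reporter units and are exposed 24 h; gain- or loss-of-signal is fitted against DMSO.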

The nature of assay [14]: ATG_M_19_CIS: Attagene CIS-FACTORIAL HepG2 Assay for M19 Transcription Factor (Internal Marker) (AID 2282939). Conditions: HepG2 Attagene CIS-FACTORIAL M19 internal marker reporter; actives raise or lower the signal. The essentials:
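Background-control endpoint from a multiplexed HepG2 reporter panel. Cells carrying cis-regulated reporter constructs are treated 24 h, then reporter transcripts are amplified, fluorescently labelled and sized by capillary electrophoresis. DMSO defines baseline.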

Assay [15] can be described thus: ATG_Ets_CIS: Attagene CIS-FACTORIAL HepG2 Assay for human Erythroblast Transformation Specific (ETS) (AID 2282941). Conditions: HepG2 ETS cis-reporter transcription, actives raise or lower the signal. The method in brief:
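Steps: transfect HepG2 with multiple reporter units; treat compound 24 h; isolate RNA, DNase-treat, reverse-transcribe; PCR-amplify, label with 6-FAM, digest with HpaI; separate by capillary electrophoresis. Activity fitted both directions versus DMSO.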

Assay [16] concerns the target Hepatocyte nuclear factor 3-beta (Homo sapiens) (UniProt Q9Y261). The assay is described as follows: ATG_FoxA2_CIS: Attagene CIS-FACTORIAL HepG2 Assay for human Forkhead box A2 (FOXA2) (AID 2282942). The settings on record: HepG2 cis-reporter transcription factor activity, 24 h; actives raise or lower the signal. The method in brief: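 Fluorescence signal of reporter cDNA fragments, separated by capillary electrophoresis, reflects endogenous transcription factor activity in transfected HepG2 after 24 h. Both increases and decreases fitted against DMSO.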

Assay [17] can be described thus: ATG_FoxO_CIS: Attagene CIS-FACTORIAL HepG2 Assay for human Forkhead box O (FoxO) (AID 2282943). Conditions: HepG2 Attagene cis-reporter, FoxO element, mRNA; actives raise or lower the signal. The method in brief: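 HepG2 cells transiently transfected with cis-element-driven reporter units report endogenous FoxO activity. After 24 h chemical exposure, reporter mRNA quantified by RT-PCR, fluorescent labeling, HpaI digestion and capillary electrophoresis; bidirectional fit versus DMSO.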

Assay [18] in a line: ATG_GATA_CIS: Attagene CIS-FACTORIAL HepG2 Assay for human GATA Binding Protein (AID 2282944). The settings on record: HepG2 GATA cis-element reporter, Attagene multiplex mRNA; actives raise or lower the signal. The method in brief: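 Endogenous transcription factor activity was captured through cis-promoter-driven reporters in transfected HepG2 cells. After 24 h exposure, reporter transcripts were quantified by RT-PCR with fluorescent capillary electrophoresis, and responses fitted both directions against DMSO.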

Assay [19] in a line: ATG_GLI_CIS: Attagene CIS-FACTORIAL HepG2 Assay for human Zinc Finger Protein GLI1 (AID 2282945). Conditions: HepG2, Attagene cis-factorial reporter mRNA, GLI element; actives raise or lower the signal. The essentials:
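Transiently transfected HepG2 cells report endogenous transcription factor activity via cis-element-driven reporter units. After 24 h compound exposure, reporter mRNA was measured by RT-PCR with capillary electrophoresis; bidirectional fitting against DMSO baseline.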

Chain of CCAAT/enhancer-binding protein beta (Homo sapiens) (P17676 whole entry, looked up): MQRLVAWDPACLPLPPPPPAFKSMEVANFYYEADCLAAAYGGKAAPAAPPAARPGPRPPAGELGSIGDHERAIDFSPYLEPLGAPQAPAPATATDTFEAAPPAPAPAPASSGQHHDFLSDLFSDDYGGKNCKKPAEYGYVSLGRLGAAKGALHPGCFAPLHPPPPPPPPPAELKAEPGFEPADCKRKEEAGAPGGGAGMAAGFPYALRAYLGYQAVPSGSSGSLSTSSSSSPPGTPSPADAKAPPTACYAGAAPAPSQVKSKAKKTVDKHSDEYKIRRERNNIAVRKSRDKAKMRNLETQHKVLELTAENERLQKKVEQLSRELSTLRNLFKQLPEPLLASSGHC
Chain of Transcription factor E2F1 (Homo sapiens) (Q01094 whole entry, looked up): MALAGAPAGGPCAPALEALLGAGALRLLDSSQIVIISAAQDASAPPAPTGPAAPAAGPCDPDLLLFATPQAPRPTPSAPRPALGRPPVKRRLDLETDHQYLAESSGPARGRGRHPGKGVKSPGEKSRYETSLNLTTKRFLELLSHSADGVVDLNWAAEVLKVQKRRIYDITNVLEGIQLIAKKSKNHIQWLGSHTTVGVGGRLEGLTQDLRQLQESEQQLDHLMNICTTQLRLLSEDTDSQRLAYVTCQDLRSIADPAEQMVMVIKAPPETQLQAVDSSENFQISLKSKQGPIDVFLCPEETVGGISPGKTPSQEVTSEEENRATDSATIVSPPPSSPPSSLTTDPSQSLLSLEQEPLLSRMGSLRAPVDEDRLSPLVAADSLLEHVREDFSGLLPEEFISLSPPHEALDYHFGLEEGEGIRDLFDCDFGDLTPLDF
Chain of Aryl hydrocarbon receptor (Homo sapiens) (P35869 whole entry, looked up): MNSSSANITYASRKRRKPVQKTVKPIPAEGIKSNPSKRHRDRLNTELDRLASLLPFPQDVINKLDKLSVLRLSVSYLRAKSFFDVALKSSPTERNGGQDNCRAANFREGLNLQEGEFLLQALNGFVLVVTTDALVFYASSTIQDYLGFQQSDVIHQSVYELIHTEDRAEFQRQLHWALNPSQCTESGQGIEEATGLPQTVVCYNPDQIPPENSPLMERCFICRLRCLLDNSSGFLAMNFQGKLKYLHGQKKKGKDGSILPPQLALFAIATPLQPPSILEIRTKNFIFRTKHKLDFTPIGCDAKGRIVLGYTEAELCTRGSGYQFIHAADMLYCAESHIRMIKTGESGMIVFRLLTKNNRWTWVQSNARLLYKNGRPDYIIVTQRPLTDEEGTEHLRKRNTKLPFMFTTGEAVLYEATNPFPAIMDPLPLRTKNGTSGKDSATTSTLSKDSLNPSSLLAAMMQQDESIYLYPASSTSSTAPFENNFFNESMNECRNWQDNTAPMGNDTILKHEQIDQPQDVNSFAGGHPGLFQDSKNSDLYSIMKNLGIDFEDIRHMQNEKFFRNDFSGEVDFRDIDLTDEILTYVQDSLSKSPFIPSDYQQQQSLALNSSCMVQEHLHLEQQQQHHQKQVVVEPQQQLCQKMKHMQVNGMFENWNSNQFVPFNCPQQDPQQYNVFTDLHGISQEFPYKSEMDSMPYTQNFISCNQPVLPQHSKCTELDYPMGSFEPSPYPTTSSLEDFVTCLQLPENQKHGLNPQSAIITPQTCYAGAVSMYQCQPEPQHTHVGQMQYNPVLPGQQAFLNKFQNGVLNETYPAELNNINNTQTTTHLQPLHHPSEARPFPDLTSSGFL
Chain of Hepatocyte nuclear factor 3-beta (Homo sapiens) (Q9Y261 whole entry, looked up, the tested form may be a part): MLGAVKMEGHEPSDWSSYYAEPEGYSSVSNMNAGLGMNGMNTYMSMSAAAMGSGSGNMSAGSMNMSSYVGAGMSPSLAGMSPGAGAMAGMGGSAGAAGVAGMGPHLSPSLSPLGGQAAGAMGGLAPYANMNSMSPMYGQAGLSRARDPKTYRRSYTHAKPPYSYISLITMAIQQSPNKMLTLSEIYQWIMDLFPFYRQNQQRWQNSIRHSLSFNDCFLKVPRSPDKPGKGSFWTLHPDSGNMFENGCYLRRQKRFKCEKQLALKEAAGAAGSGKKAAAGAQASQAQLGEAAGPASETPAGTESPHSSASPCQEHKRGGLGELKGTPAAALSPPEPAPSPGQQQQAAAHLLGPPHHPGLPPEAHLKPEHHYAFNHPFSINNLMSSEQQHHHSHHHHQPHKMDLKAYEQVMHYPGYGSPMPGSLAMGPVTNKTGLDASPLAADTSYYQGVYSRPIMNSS
Chain of Retinoic acid receptor alpha (Homo sapiens) (P10276 whole entry, looked up): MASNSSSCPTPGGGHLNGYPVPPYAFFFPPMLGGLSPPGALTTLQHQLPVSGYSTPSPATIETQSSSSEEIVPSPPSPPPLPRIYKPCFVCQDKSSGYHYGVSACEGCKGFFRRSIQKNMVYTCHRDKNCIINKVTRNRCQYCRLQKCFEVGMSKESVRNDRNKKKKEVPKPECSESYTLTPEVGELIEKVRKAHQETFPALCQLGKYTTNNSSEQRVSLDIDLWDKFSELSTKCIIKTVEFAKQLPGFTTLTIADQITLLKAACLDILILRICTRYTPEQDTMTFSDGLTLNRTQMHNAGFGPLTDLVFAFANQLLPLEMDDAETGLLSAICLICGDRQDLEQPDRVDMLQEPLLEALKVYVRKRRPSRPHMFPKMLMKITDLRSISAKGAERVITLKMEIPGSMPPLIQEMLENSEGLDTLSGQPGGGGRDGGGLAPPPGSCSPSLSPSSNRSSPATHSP

Turning to `C=C(C)C(=O)OCCOC1CC2CC1C1C=CCC21` (configuration not stated), the compound was called inactive in [1], in assay [2], in assay [3], in assay [4], in assay [5] and in [6]. For the same compound, the outcome in [7], in assay [8], in assay [9], in assay [10], in assay [11] and in [12] was inactive. The outcome in [13], in assay [14], in assay [15], in [16], in assay [17] and in assay [18] was inactive. In addition, the outcome in [19] was inactive.
As to `C=C(C)C(=O)OCCOCCOCCOC(=O)C(=C)C`, the result in assay [1], in [2], in assay [3], in assay [4], in assay [5] and in [6] was inactive. The compound was called inactive in assay [7], in assay [8], in assay [9], in assay [10], in assay [11] and in assay [12]. For the same compound, the call in [13], in assay [14], in assay [15], in [16], in [17] and in [18] was inactive. In assay [19], the result was inactive.
As to `N#Cc1cscn1`, the call in [1], in assay [2], in assay [3], in assay [4], in [6] and in [7] was inactive. The outcome in assay [8], in [9], in assay [10], in assay [11], in [12] and in assay [13] was inactive. Besides, the compound was called inactive in assay [14], in [15], in assay [16], in [17], in assay [18] and in assay [19]. Besides, the half-maximal activity concentration (AC50) in assay [5] is 34.7 µM (active).
Turning to `CC(Oc1cc(Cl)ccc1Cl)C(=O)O` (configuration not stated), the compound was called inactive in assay [1], in assay [2], in assay [3], in [4], in assay [5] and in [6]. Also, the call in [7], in [8], in assay [9], in assay [10], in assay [11] and in assay [12] was inactive. Further, the compound was called inactive in assay [13], in [14], in [15], in assay [16], in assay [17] and in assay [18]. Moreover, in assay [19], the result was inactive.
Turning to `CCC(C)=O`, the compound was called inactive in assay [1], in [2], in [3], in [4], in assay [5] and in [6]. The compound was classed as inactive in assay [7], in assay [8], in [9], in assay [10], in assay [11] and in assay [12]. In addition, the compound was called inactive in [13], in [14], in assay [15], in [16], in assay [17] and in [18]. The compound was classed as inactive in assay [19].
As to `CC(C=O)Cc1ccc(C(C)(C)C)cc1` (configuration not stated), the outcome in [1], in assay [2], in [3], in assay [4], in assay [5] and in [6] was inactive. Also, the outcome in [7], in assay [8], in assay [9], in [10], in [11] and in assay [12] was inactive. Also, the result in assay [13], in assay [14], in assay [15], in assay [16], in assay [17] and in assay [18] was inactive. The compound was classed as inactive in assay [19].
Regarding `CCCCSCCCC`, the compound was classed as inactive in [1], in assay [2], in assay [3], in [4], in [5] and in assay [6]. Besides, the compound was called inactive in assay [7], in assay [8], in assay [9], in [10], in assay [11] and in [12]. Moreover, the compound was classed as inactive in [13], in assay [14], in [15], in assay [16], in assay [17] and in [18]. Besides, the call in assay [19] was inactive.
Regarding `O=C1OC2(c3ccccc31)c1ccc(O)c(Br)c1Oc1c2ccc(O)c1Br`, the result in [1], in [2], in [3], in assay [4], in [6] and in assay [7] was inactive. For the same compound, the compound was classed as inactive in assay [8], in assay [9], in [10], in assay [11], in assay [12] and in assay [13]. The result in assay [14], in assay [15], in assay [16], in assay [17], in assay [18] and in assay [19] was inactive. The AC50 in assay [5] was 56.6 µM (active).

Values taken from PubChem BioAssay (EPA / NIEHS).
